Screens from PubChem.
4MU fluor = compound fluoresces in the 4-MU spectral region; AID 589; 59,000 compounds, 11% hits; compound autofluorescence, 340/450 nm, 4-MU equivalents; stronger effect = higher value; max dye-equivalent concentration, M; in the data active means max dye-equivalent concentration above about 10 nM; inconclusive means mostly about 1.1 nM to 9.6 nM
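Compounds in 100 mM Tris, pH 8.0, incubated 15 min at room temperature, then fluorescence read at 340 nm excitation/450 nm emission. Signal converted to 4-MU dye-equivalent concentration using an on-plate six-point 4-MU standard curve.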
HADH2 inh = blocks human hydroxyacyl-CoA dehydrogenase type II | Q99714 | recombinant HADH2, NADH fluorescence, beta-hydroxybutyryl-CoA | Potency, µM (highest dose often 57.1 µM), inactives show at the highest dose activity change, negative = inhibition, hits mostly inhibitors | 73,000 compounds, 3.4% hits | AID 886; further: potency means the concentration at half of the fitted maximal effect; on the % scale 0 is the no-effect control and ±100 the full control effect; nearly all actives have a fitted effect of over 60% in size
Target sequence (Q99714 whole entry, looked up, one chain of several): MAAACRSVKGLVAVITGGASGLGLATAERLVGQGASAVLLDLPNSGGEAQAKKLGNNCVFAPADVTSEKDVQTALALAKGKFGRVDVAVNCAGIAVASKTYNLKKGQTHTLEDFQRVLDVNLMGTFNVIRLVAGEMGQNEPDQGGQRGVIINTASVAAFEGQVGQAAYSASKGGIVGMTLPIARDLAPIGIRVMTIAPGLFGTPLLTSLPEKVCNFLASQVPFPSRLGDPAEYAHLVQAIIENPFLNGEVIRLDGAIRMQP
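20 nM HADH2 + cpd, 15 min RT; add 1 mM NAD+/90 uM beta-hydroxybutyryl-CoA; kinetic fluorescence 360/450 nm, 4 min. Tris-HCl pH 9.0, 0.01% Tween-20.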
CRE Fsk mod = modulators of forskolin-stimulated CRE signaling in CHO cells; 71,000 compounds, 2.5% hits; Potency, µM (top dose mostly 38.2 µM), inactives show at the highest dose activity change, negative = inhibition, usual class: activators; CHO CRE-bla reporter (cAMP response element driving beta-lactamase), forskolin EC10, beta-lactamase ratio; AID 662; active means well fitted activation curve with a large enough effect in the signal ratio, with a control signal flat, not every such curve was filed as active; inconclusive means small, poorly fitted or top-dose-only effect, or effect the other way, or a change in a side signal; the % refers to the signal ratio; further: potency means the concentration at half of the fitted maximal effect; % of control where 0% means no effect
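CRE-bla CHO cells stimulated with EC10 NKH 477 (water-soluble forskolin) and compound titrations, 3 h at 37C; beta-lactamase read with CCF4 after 2 h at room temperature. Activity from 460/530 nm emission ratio, AC50 values for positive or negative modulation.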
AID923 = qHTS Assay for Allosteric/Competitive Inhibitors of Caspase-1: Spectroscopic Profiling in AFC Spectral Region | compound fluorescence, AFC spectral region (405/520 nm) | Potency, µM (series often up to 57.5 µM), for inactives: top-dose fluorescence increase, usual class: activators | 75,000 compounds, 1.1% hits | AID 923, 2007; further: potency means the concentration at half of the fitted maximal effect; 0% is about no effect
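Compound autofluorescence profiled at 405 nm ex/520 nm em during kinetic caspase 1 run (50 nM enzyme, 5 uM Ac-WEHD-AFC, HEPES pH 7.5, 10 mM DTT). Titration up to 57 uM; baseline from regression intercept, normalized to AFC standard curve.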
HSD17B inh = HSD17B dehydrogenase inhibition. Q99714. recombinant HSD17B10, NADH fluorescence kinetic. Potency, µM (doses to about 57.1 µM), without a hit: at the highest dose activity change, negative = inhibition, hits mostly inhibitors. 75,000 compounds, 7.6% hits;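 further: the protocol describes HADH2 (HSD17B10) and not the HSD17B4 of the title; potency means the concentration at half of the fitted maximal effect; on the % scale 0 is the no-effect control and ±100 the full control effect; nearly all actives have a fitted effect of over 70% in size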
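Enzyme plus compound, 15 min room temperature; substrate mix added (NAD+ 1 mM, beta-hydroxybutyryl-CoA 90 uM final); plates read kinetically for NADH fluorescence. HADH2 was His-tagged, E. coli-derived, 20 nM.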
A350 autofl = compounds fluorescent in Alexa 350 spectral region; Compound autofluorescence, 340/450 nm, Alexa 350 dye-equivalents; stronger effect = higher value; max dye-equivalent concentration, M; AID 590; 59,000 compounds, 11% hits; in the data active means max dye-equivalent concentration above about 10 nM; inconclusive means mostly about 1.1 nM to 9.6 nM
Starred values were filed as active, the others as inactive; i = inactive; u = inconclusive; x = no result given; [ ] = dose if it differs, or a comment. This is a sample that favours compounds with a hit; in the whole collection about 14% have one here. Unless noted, the call rests on the fitted dose curve; in most records, active means well fitted curve in the direction sought with a large enough effect; inconclusive means small, poorly fitted or top-dose-only effect, or another doubt; inactive means no such curve, though single readings can be large; an effect the other way counts as inactive or inconclusive.

SMILES	4MU fluor	HADH2 inh	CRE Fsk mod	AID923	HSD17B inh	A350 autofl
CCOC(=O)c1oc2ccccc2c1NC(=O)c1ccccc1OC	3.2e-08M*	31.6µM*	2µM*	-0.6%	u	3.25e-08M*
COC(=O)Nc1ccc2[nH]cc(CCNC(C)=O)c2c1	x	5.6%	-8.6%	0.0%	-7.5%	x
CCN(CC)CCN1C(=O)C(=O)/C(=C(/O)c2c(C)[nH]c(C(=O)OC)c2C)C1c1ccco1 (stereo unspecified)	i	x	x	x	x	i
CC(NC(=O)c1cc2c(=O)n(C)c3ccccc3c2n1C)c1ccc2c(c1)OCCO2 (stereo unspecified)	x	-2.9%	u	-0.4%	u	x
O=C1CC(c2ccco2)Cc2nc(Nc3nc(-c4ccccc4)c4ccccc4n3)ncc21 (stereo unspecified)	u	u	u	-0.7%	12.6µM*	1.08e-08M*
CCOC(=O)c1nnn(CC(=O)Nc2cccc(OC)c2)c1C(=O)OCC	i	-0.7%	-3.9%	0.4%	-5.8%	i
FC(F)(F)c1cccc(N2CCN(c3ccc4nnc(-c5ccccc5)n4n3)CC2)c1	x	9.7%	x	-0.9%	-16.7%	x
COc1ccc2c(c1)[C@]1(C)CCC(=O)C[C@H]1CC2	x	x	x	2.4%	-10.4%	x
Cc1ccc(NC(=O)N(CCCN2CCOCC2)Cc2cc3cc4c(cc3[nH]c2=O)OCO4)cc1	1.44e-07M*	u	u	3.5%	31.6µM*	1.24e-07M*
COc1ccc(-c2nsc3c(N4CCN(S(=O)(=O)c5ccccc5)CC4)ncnc23)cc1	1.19e-07M*	-15.0%	-3.3%	-3.1%	3.7%	1.05e-07M*
CCC(C)[C@@H](NC(=O)OC(C)(C)C)c1nnc(S(=O)(=O)Cc2cccc(C)c2)o1 (stereo partly specified)	i	2.51µM*	u	1.0%	-5.5%	i
Cc1ccc(C(=O)Nc2ncc3c(n2)CC(c2ccco2)CC3=O)cc1 (stereo unspecified)	i	-10.4%	-18.4%	0.2%	-6.3%	u
CC1CCN(CCCNC(=O)c2cc3c(=O)n(C)c4ccccc4c3n2C)CC1	x	0.7%	10.5%	0.7%	31.6µM*	x
COc1ccc2nc(C)cc(C(=O)O)c2c1	7.42e-08M*	25.1µM*	8.6%	-4.1%	31.6µM*	7.09e-08M*
N#Cc1nc(-c2ccccc2)oc1N1CCCCC1	1.33e-07M*	u	u	0.4%	31.6µM*	1.47e-07M*
CC1=CC2=NC(=O)CC(C)(C(=O)N(CC(=O)NC(C)(C)C)C3CCCC3)N2C=C1 (stereo unspecified)	4.02e-08M*	u	-1.4%	1.4%	25.1µM*	4.01e-08M*
COc1cccc(-c2nc(-c3ccccn3)no2)c1OC	i	9.1%	u	-0.6%	3.5%	i
O=C(OCC(=O)N1CCN(C(=O)c2ccco2)CC1)c1cc(-c2ccc(F)cc2)nc2ccccc12	9.32e-08M*	u	u	5.6%	31.6µM*	9.95e-08M*
CC1=C(C(=O)OC(C)C)C(C)C(C(=O)OC(C)C)=C(C)N1	5.8e-08M*	-18.8%	3.0%	1.1%	u	5.87e-08M*
Cc1cc(N)c(-n2cc3c(=O)n(C)c(=O)n(C)c3c2)cc1C	4.68e-08M*	7.0%	-5.7%	15.7%	31.6µM*	4.85e-08M*
Cc1nc2nc(-c3ccccc3)[nH]n2c(=O)c1Cc1ccccc1	i	-12.3%	-0.1%	-0.5%	10µM*	i
CCc1nc2ccccc2c(=O)n1CCCCn1c(CC)nc2ccccc2c1=O	1.11e-08M*	7.1%	6.0%	0.5%	-2.4%	1.08e-08M*
COc1cccc(CC(=O)NCC2COc3ccccc3O2)c1OC (stereo unspecified)	i	5.1%	u	-0.1%	4.9%	i
CCNS(=O)(=O)c1ccc(NC(=O)c2ccccc2OCC)cc1	i	u	u	-1.5%	-7.9%	i
C[C@@]12CCC3c4ccc(OC5C=CC(c6ccccc6)OC5CO)cc4CCC3C1CCC2=O (stereo partly specified)	x	2.8%[11.4 µM]	x	-1.7%[11.5 µM]	5.5%[11.4 µM]	x
SMILES	4MU fluor	HADH2 inh	CRE Fsk mod	AID923	HSD17B inh	A350 autofl
COCCN1Cc2cccc(C(=O)Nc3ccc(C)c(C)c3)c2C1=O	3.03e-08M*	4.4%	u	-0.2%	7.2%	2.89e-08M*
O=S(=O)(Nc1nc2ccccc2nc1NCc1ccco1)c1ccc(Cl)cc1	2.97e-08M*	u	-1.7%	2.9%	u	3.82e-08M*
Cc1noc(C)c1CSc1nc2ccccc2nc1NS(=O)(=O)c1ccc(Cl)cc1	3.4e-08M*	-3.1%	u	-2.8%	u	4.5e-08M*
CC(C)(C)OC(=O)N[C@@H](Cc1ccccc1)c1nnc(SCC(=O)O)o1	i	4.8%	0.8%	-0.8%	3.7%	u
O=C(CCc1nc2ccccc2[nH]c1=O)OCC(=O)N1CCc2ccccc21	1.48e-08M*	-9.4%	u	1.7%	u	2.08e-08M*
CCOC(=O)C1=C(C)NC(C)=C(C(=O)OCC)C1c1nc2ccccc2[nH]1	x	-21.8%[11.4 µM]	u	-0.9%	-29.1%	x
CCC(C)(C)n1nnnc1CN(Cc1ccc(Cl)cc1)Cc1ccco1	i	-11.6%	2.4%	2.7%	-8.8%	i
CCOc1cccc(C(=O)Nc2ccc(N3CCN(S(C)(=O)=O)CC3)cc2)c1	1.47e-08M*	18.7%	1.2%	2.0%	0.0%	1.88e-08M*
CN(CCNC(=O)c1cc2c(=O)n(C)c3ccccc3c2n1C)Cc1ccccc1	x	u	u	-3.3%	u	x
CC(=O)OC1CC(C)(C)N(OC(=O)CCCN2C(=O)c3ccccc3C2=O)C(C)(C)C1	i	-3.2%	-11.9%	0.8%	-2.5%	i
CCOC(=O)c1cccc(NC(=O)C2CCCN(S(=O)(=O)c3c(C)n[nH]c3C)C2)c1 (stereo unspecified)	i	0.3%	5.7%	0.6%	-8.1%	i
O=C(CCCOc1ccc(Cl)cc1Cl)NCCCO	3.12e-08M*	9.9%	-3.6%	-1.9%	-11.5%	4.23e-08M*
CCOC(=O)COc1ccc2cc(C(=O)OCC)c(=O)oc2c1	x	3.98µM*	u	1.1%	25.1µM*	x
CCCn1nnc(NC(=O)c2cccc(OCC(C)C)c2)n1	i	-3.0%	u	-1.0%	3.0%	i
CCOC(=O)CSc1nnc(CNc2ccccc2Cl)n1-c1ccccc1	i	6.0%	u	-2.0%	-1.6%	i
COC(=O)c1ccc(CSc2nc3c(cnn3-c3ccc(C)cc3)c(=O)[nH]2)o1	i	-11.7%	6.31µM*	-0.2%	5.9%	i
CC(C)Sc1nc2c(cnn2-c2ccccc2)c(=O)[nH]1	x	-10.5%	-5.2%	-2.4%	-2.6%	x
c1ccc(C(c2nnnn2C2CCCCC2)N2CCc3ccccc3C2)nc1 (stereo unspecified)	1.76e-07M*	4.1%	-4.6%	6.0%	31.6µM*	1.37e-07M*
N#Cc1cnc(SCCc2ccccc2)nc1N	u	-4.8%	u	2.2%	-1.6%	u
